A number with no mark means an inactive call. Results filed as inconclusive are left out. A call without a number means that no potency is given here. Activity calls are given as the source filed them. Unless noted, calls come from the whole dose curve; as a rule, active = well fitted curve in the direction sought with a large enough effect in the repeat runs; inconclusive = weak or mixed curves; inactive = no such curve, though single readings can be large; an effect the other way counts as inactive or inconclusive.
What was measured:
[1] = qHTS assay to identify small molecule antagonists of the glucocorticoid receptor (GR) signaling pathway - cell viability counter screen (AID 720693); note: nearly all actives have a fitted effect of over 55% in size
[2] = qHTS assay for identifying genotoxic compounds that show differential cytotoxicity against isogenic chicken DT40 cell lines with known DNA damage response pathways - wild type cell line (AID 743012); note: nearly all actives have a fitted effect of over 60% in size; note: potency is the fitted concentration of half-maximal effect
Outline: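 Endpoint: CellTiter-Glo luminescence, 30 min RT. Cells: wild type DT40, 300/well. Exposure: compounds in DMSO, 40 h, 37 C/5% CO2, after ~0.5 h pre-incubation.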

[3] = qHTS assay for identifying genotoxic compounds that show differential cytotoxicity against isogenic chicken DT40 cell lines with known DNA damage response pathways - Rev3 mutant cell line (AID 743014); note: nearly all actives have a fitted effect of over 55% in size; note: potency is the fitted concentration of half-maximal effect
[4] = qHTS assay for identifying genotoxic compounds that show differential cytotoxicity against isogenic chicken DT40 cell lines with known DNA damage response pathways - Rad54/Ku70 mutant cell line (AID 743015); note: nearly all actives have a fitted effect of over 60% in size; note: potency is the fitted concentration of half-maximal effect
[5] = qHTS assay to identify small molecule antagonists of the androgen receptor (AR) signaling pathway - cell viability counter screen (AID 743033; note: nearly all actives have a fitted effect of over 45% in size)
[6] = qHTS assay to identify small molecule antagonists of the androgen receptor (AR) signaling pathway using the MDA cell line - cell viability counter screen (AID 743041; note: nearly all actives have a fitted effect of over 45% in size)
Outline: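 Viability read by CellTiter-Fluor fluorescence in the same wells as the antagonist screen, added after 15.5 h of a 16 h, 37C exposure. Human breast carcinoma MDA-kb2 AR-luc cells, compounds co-dosed with agonist R1881.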

[7] = qHTS assay to identify small molecule antagonists of the thyroid receptor (TR) signaling pathway - cell viability counter screen (AID 743064); note: nearly all actives have a fitted effect of over 50% in size
Outline: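 GH3.TRE-Luc cells, 4 h pre-plating; cpd + T3 1 nM final; 37 °C 23.5 h; CellTiter-Fluor 30 min; fluorescence read.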

[8] = qHTS assay to identify small molecule antagonists of the thyroid receptor (TR) signaling pathway (AID 743065); note: series mostly up to about 70 µM; nearly all actives have a fitted effect of over 55% in size
Outline: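 Antagonism measured as loss of luciferase signal in GH3 cells stably carrying a TRE-luciferase reporter, co-treated with compound and T3 (1 nM final) for 23.5 h at 37 C. Viability was read in the same well by CellTiter-Fluor.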

[9] = tested on: thyroid hormone receptor (rat, GH3 cells); test: qHTS assay to identify small molecule agonists of the thyroid receptor (TR) signaling pathway (AID 743066; calls by dose curve)
[10] = biological target: Estrogen receptor (Homo sapiens) (UniProt P03372); test: qHTS assay to identify small molecule antagonists of the estrogen receptor alpha (ER-alpha) signaling pathway (AID 743069; active = well fitted curve in the direction sought with a large enough effect in the signal ratio in the repeat runs, not every such curve was filed as active; the % refers to the signal ratio)
Estrogen receptor (Homo sapiens), sequence (P03372 whole entry, looked up): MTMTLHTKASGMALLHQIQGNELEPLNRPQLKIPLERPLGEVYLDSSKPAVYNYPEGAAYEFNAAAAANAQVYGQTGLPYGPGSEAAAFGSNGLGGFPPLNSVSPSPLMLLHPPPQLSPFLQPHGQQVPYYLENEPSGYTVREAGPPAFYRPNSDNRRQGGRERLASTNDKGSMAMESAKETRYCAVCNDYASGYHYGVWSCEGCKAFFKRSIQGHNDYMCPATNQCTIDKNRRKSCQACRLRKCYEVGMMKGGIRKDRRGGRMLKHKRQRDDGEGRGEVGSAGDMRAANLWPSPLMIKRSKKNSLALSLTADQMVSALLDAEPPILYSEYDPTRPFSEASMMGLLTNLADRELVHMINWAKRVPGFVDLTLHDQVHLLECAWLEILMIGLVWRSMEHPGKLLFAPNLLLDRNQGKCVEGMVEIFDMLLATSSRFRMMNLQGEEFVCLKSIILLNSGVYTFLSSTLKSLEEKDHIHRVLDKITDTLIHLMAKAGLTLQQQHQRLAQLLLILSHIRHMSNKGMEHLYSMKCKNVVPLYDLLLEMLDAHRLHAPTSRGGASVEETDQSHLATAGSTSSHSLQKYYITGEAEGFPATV
Outline: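 Antagonist mode: compounds in DMSO were co-added with 17beta-estradiol to ER-alpha-bla HEK293 cells (2% charcoal-stripped serum) and left 18 h at 37C. Reporter inhibition was measured as FRET fluorescence after 2 h LiveBLAzer substrate at room temperature.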

[11] = qHTS assay to identify small molecule antagonists of the estrogen receptor alpha (ER-alpha) signaling pathway - cell viability counter screen (AID 743074; calls by dose curve;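 note: HEK293 cells carrying ER-alpha-UAS-bla reporter stimulated with 17beta-estradiol; nearly all actives have a fitted effect of over 45% in size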)
[12] = biological target: Estrogen receptor (Homo sapiens) (UniProt P03372); test: qHTS assay to identify small molecule agonists of the estrogen receptor alpha (ER-alpha) signaling pathway (AID 743075; calls by dose curve;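 note: HEK293 GripTite cells with ER-alpha and UAS-driven beta-lactamase reporter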)
[13] = biological target: Estrogen receptor (Homo sapiens) (UniProt P03372); test: qHTS assay to identify small molecule agonists of the estrogen receptor alpha (ER-alpha) signaling pathway using the BG1 cell line (AID 743079); note: nearly all actives have a fitted effect of over 20% in size
[14] = qHTS assay to identify small molecule antagonists of the estrogen receptor alpha (ER-alpha) signaling pathway using the BG1 cell line (AID 743080; calls by dose curve;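 note: BG1 cells stimulated with 17beta-estradiol alongside compound; series mostly up to about 70 µM; nearly all actives have a fitted effect of over 25% in size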)
Outline: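 Seeding, 24 h rest, compound transfer from DMSO, 17beta-estradiol addition, 21.5 h incubation, CellTiter-Fluor (30 min, 37 C), then ONE-Glo (30 min, room temperature): this sequence was run on BG1-Luc-4E2 reporter cells.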

[15] = qHTS assay to identify small molecule antagonists of the estrogen receptor alpha (ER-alpha) signaling pathway using the BG1 cell line - cell viability counter screen (AID 743081);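 note: compound given together with 17beta-estradiol as the ER stimulus; series mostly up to about 70 µM; nearly all actives have a fitted effect of over 45% in size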
Aromatase (Homo sapiens) = Aromatase (Homo sapiens) (UniProt P11511); test: qHTS assay to identify aromatase inhibitors (AID 743083); note: series mostly up to about 70 µM; nearly all actives have a fitted effect of over 55% in size
Aromatase (Homo sapiens), sequence (P11511 whole entry, looked up): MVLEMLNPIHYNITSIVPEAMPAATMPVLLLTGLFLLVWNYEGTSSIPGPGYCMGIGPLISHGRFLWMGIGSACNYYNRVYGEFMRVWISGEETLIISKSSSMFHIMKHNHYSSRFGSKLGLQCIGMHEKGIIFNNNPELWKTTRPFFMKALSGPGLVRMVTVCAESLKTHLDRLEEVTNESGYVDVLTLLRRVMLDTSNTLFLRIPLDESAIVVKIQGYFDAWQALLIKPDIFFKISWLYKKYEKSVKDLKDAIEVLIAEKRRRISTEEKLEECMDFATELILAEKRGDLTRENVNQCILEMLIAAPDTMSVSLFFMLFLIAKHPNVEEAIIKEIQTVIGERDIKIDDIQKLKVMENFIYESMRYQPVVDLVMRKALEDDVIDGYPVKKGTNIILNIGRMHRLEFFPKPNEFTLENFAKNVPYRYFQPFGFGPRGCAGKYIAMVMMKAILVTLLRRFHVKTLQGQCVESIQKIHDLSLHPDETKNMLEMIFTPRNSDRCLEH

[16] = biological target: Androgen receptor (Homo sapiens) (UniProt P10275); test: qHTS assay to identify small molecule antagonists of the androgen receptor (AR) signaling pathway (AID 743035; active = well fitted inhibition curve with a large enough effect in the signal ratio in the repeat runs, not every such curve was filed as active; the % refers to the signal ratio)
Androgen receptor (Homo sapiens), sequence (P10275 whole entry, looked up): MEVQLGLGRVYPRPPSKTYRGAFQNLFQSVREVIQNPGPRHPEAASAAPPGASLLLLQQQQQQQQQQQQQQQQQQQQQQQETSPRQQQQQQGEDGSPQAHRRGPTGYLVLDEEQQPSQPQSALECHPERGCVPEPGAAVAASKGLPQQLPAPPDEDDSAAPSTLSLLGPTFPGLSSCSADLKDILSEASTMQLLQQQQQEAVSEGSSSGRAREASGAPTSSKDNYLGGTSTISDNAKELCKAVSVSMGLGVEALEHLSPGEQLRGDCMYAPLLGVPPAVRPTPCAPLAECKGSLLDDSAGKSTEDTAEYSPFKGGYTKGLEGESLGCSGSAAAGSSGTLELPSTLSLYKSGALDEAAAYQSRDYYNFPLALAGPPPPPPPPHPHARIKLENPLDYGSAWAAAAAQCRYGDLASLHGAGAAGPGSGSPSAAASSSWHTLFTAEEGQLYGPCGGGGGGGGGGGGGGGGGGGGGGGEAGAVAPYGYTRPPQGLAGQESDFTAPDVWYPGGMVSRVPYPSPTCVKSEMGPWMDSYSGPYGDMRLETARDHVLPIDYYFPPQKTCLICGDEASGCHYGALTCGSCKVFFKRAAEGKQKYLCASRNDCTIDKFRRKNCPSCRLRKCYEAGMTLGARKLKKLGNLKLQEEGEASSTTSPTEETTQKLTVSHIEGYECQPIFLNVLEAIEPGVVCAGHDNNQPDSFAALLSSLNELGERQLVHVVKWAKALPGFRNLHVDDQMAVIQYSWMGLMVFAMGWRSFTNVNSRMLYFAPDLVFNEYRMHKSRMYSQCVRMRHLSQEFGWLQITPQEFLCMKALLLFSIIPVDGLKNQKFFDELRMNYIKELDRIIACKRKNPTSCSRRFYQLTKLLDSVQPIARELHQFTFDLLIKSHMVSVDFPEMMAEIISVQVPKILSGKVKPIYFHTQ
Outline: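 R1881 agonist challenge of a HEK293 UAS-beta-lactamase AR reporter line in the presence of compound (16 h, 37C); signal taken as FRET fluorescence after 2 h with LiveBLAzer B/G substrate at room temperature.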

[17] = biological target: Androgen receptor (Homo sapiens) (UniProt P10275); test: qHTS assay to identify small molecule agonists of the androgen receptor (AR) signaling pathway (AID 743036; active = well fitted activation curve with a large enough effect in the signal ratio in the repeat runs, with a control signal flat, not every such curve was filed as active; the % refers to the signal ratio)
Outline: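 AR-bla HEK293 cells, 2,000/well; 4 h preincubation 37C/5% CO2; compound (DMSO) 16 h at 37C; LiveBLAzer B/G FRET substrate 2 h RT; fluorescence intensity read-out.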

[18] = biological target: Androgen receptor (Homo sapiens) (UniProt P10275); test: qHTS assay to identify small molecule agonists of the androgen receptor (AR) signaling pathway using the MDA cell line (AID 743040; note: nearly all actives have a fitted effect of over 20% in size)
Outline: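 Luciferase agonist assay: 16 h compound exposure at 37C without CO2 in MDA-kb2 AR-luc cells, whose MMTV promoter responds to both AR and GR. Luminescence measured after 30 min room-temperature incubation with ONE-Glo.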

[19] = biological target: Androgen receptor (Homo sapiens) (UniProt P10275); test: qHTS assay to identify small molecule antagonists of the androgen receptor (AR) signaling pathway using the MDA cell line (AID 743042; note: nearly all actives have a fitted effect of over 55% in size)
Outline: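 Antagonist mode: compounds plus R1881 agonist added to MDA-kb2 AR-luc cells, incubated 16 h at 37C. Luciferase reporter luminescence quantified, with multiplexed CellTiter-Fluor readout for cell viability.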

| SMILES | outcome [1] | Potency [2] | Potency [3] | Potency [4] | outcome [5] | outcome [6] | Potency [7] | Potency [8] | Potency [9] | outcome [10] | Potency [11] | Potency [12] | Potency [13] | Potency [14] | outcome [15] | Potency (Aromatase (Homo sapiens)) | outcome [16] | outcome [17] | outcome [18] | outcome [19] |
| --- | --- | --- | --- | --- | --- | --- | --- | --- | --- | --- | --- | --- | --- | --- | --- | --- | --- | --- | --- | --- |
| CC(=O)SCC(CC(=O)c1ccc(C)cc1)C(=O)O (stereo unspecified) | inactive | inactive | inactive | inactive | inactive | inactive | inactive | inactive | inactive | inactive | inactive | inactive | inactive | inactive | inactive | inactive | – | – | – | – |
| CC(O)C(CO)C(C)O (stereo unspecified) | inactive | inactive | inactive | inactive | inactive | inactive | inactive | inactive | inactive | inactive | inactive | inactive | inactive | inactive | inactive | inactive | inactive | inactive | inactive | inactive |
| Clc1cc(Cl)c(Cl)c(Cl)c1Cl | inactive | inactive | inactive | inactive | inactive | inactive | inactive | inactive | inactive | inactive | inactive | inactive | inactive | inactive | inactive | inactive | – | – | – | – |
| Cc1cc(O)c(Cl)cc1C | inactive | inactive | inactive | inactive | inactive | inactive | inactive | inactive | inactive | inactive | inactive | inactive | inactive | inactive | inactive | inactive | – | – | – | – |
| CCOC(=O)CC(C(C)=O)C(C)=O | inactive | inactive | inactive | inactive | inactive | inactive | inactive | inactive | inactive | inactive | inactive | inactive | inactive | inactive | inactive | inactive | – | – | – | – |
| CCCCOCCCC | inactive | inactive | inactive | inactive | inactive | inactive | inactive | inactive | inactive | inactive | inactive | inactive | inactive | inactive | inactive | inactive | – | – | – | – |
| CC(CC(=O)Cl)CC(C)(C)C (stereo unspecified) | inactive | inactive | inactive | inactive | inactive | inactive | inactive | inactive | inactive | inactive | inactive | inactive | inactive | inactive | inactive | inactive | – | – | – | – |
| CC(C)(C)OC(=O)c1ccccc1C(=O)O | inactive | inactive | inactive | inactive | inactive | inactive | inactive | inactive | inactive | inactive | inactive | inactive | inactive | inactive | inactive | inactive | – | – | – | – |
| O=C(O)CCCCCCCCCC(=O)O | inactive | 30.6 µM (active) | 34.4 µM (active) | 27.3 µM (active) | inactive | inactive | – | – | inactive | inactive | inactive | inactive | inactive | inactive | inactive | inactive | – | – | inactive | inactive |
| Nc1cc(S(=O)(=O)O)ccc1O | inactive | inactive | inactive | inactive | inactive | – | – | inactive | inactive | inactive | inactive | inactive | inactive | inactive | inactive | inactive | inactive | inactive | inactive | inactive |
| CCCCCCCCCCCBr | inactive | inactive | inactive | inactive | inactive | inactive | inactive | inactive | inactive | inactive | inactive | inactive | inactive | inactive | inactive | inactive | – | – | – | – |
| CC(C)(C)C(=O)NCCCC(=O)O | inactive | inactive | inactive | inactive | inactive | inactive | inactive | inactive | inactive | inactive | inactive | inactive | inactive | inactive | inactive | inactive | – | – | – | – |
| C/C(Cl)=C/CCl | inactive | inactive | inactive | inactive | inactive | inactive | inactive | inactive | inactive | – | inactive | inactive | – | – | inactive | inactive | inactive | inactive | – | inactive |
| Cc1ccccc1C#N | inactive | inactive | inactive | inactive | inactive | inactive | inactive | inactive | inactive | inactive | inactive | inactive | inactive | inactive | inactive | inactive | – | – | – | – |
| O=C1c2ccccc2C(=O)N1CO | inactive | inactive | inactive | inactive | inactive | inactive | inactive | inactive | inactive | inactive | inactive | inactive | inactive | inactive | inactive | inactive | inactive | inactive | inactive | inactive |
| O=C(OOC(=O)c1ccccc1)c1ccccc1 | inactive | inactive | inactive | inactive | inactive | inactive | inactive | inactive | inactive | inactive | inactive | inactive | inactive | inactive | inactive | inactive | – | – | – | – |
